Results on 13 molecules are retold here after PubChem BioAssay (NCATS).

Molecules are shown by their SMILES. Values joined by “and” are separate entries in the source; they are usually repeats but may differ in a detail not shown here. Identical values can stand only once. Inconclusive results are not listed. Values without a mark were called inactive. Active and inactive are the calls of the source. The call rests on the fitted dose curve; in most records, active means well fitted inhibition curve with a large enough effect; inconclusive means small, poorly fitted or top-dose-only effect; inactive means flat fitted curve, though single readings scatter.
On the % scale 0 is the no-effect control and ±100 the full control effect; potency means the concentration at half of the fitted maximal effect.

In this test the test system is CRL-7250. Kind of test: Cytotoxic Profiling of Annotated Libraries Using Quantitative High-Throughput Screening (AID 1296008). Further: nearly all actives have a fitted effect of over 60% in size. The following applies: Five cell lines viability, CellTiter-Glo ATP luminescence, 48-72 h; max response: hits give low values. An outline of the steps: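 Compounds were pin-transferred onto cells and incubated 48 or 72 hr at 37 degree Celsius, 95% humidity. CellTiter-Glo was added, plates sat 10 min at room temperature, then ATP-coupled luminescence was imaged as the viability read-out.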
Background: ATP-based viability assays read luminescence as a measure of living cells.
For `CCCN[C@H]1CCc2nc(N)sc2C1`, the max response was 0.673% and the call was inactive.

For the molecule `CCOCC(O)COc1ccc(NC(=O)CC[S+](C)C)cc1` (stereo not drawn), the max response was -11.9% and -0.62%.

`COc1cc(NS(=O)(=O)c2ccc(N)cc2)nc(OC)n1`: the max response was -1.11% and -2.3%.

Regarding `COC(=O)Nc1nc2ccc(C(=O)c3ccccc3)cc2[nH]1`, the Potency is 5.9 µM (active).

As for `O=C(N[C@H](CO)[C@H](O)c1ccc([N+](=O)[O-])cc1)C(Cl)Cl`, the max response is 2.58% and the outcome was inactive.

In the case of `CCCc1cc(C(N)=S)ccn1`, the call was inactive.

`O=C(O)c1cn(C2CC2)c2cc(N3CCNCC3)c(F)cc2c1=O`: the max response is -2.76% and -7.47%.

On to `O=C(O)CCn1c2c(c3ccccc31)C[C@H](NS(=O)(=O)c1ccc(F)cc1)CC2`, for which the max response is -4.51% and the molecule was classed as inactive.

Regarding `Cc1noc(NS(=O)(=O)c2ccc(N)cc2)c1C`, the max response was 4.08% and -1.95%.

`CCn1cc(C(=O)O)c(=O)c2cc(F)c(N3CCN(C)CC3)cc21`: the max response is -3.59% and the outcome was inactive.

Regarding `O=C(O)CSCC(=O)NC1CCSC1=O` (stereo not drawn), the max response was -2.44% and the call was inactive.

For the molecule `CN(C)CCc1c[nH]c2ccc(CS(=O)(=O)N3CCCC3)cc12`, the max response was -0.155% and 1.13%.

Turning to `CO[C@@H]1[C@@H](OC(N)=O)[C@@H](O)[C@H](Oc2ccc3c(O)c(NC(=O)c4ccc(O)c(CC=C(C)C)c4)c(=O)oc3c2C)OC1(C)C`, the max response is 0.852% and -24.9%.
